Assay outcomes (PubChem BioAssay)
Rows were chosen to be rich in hits. Some 10% of all compounds tested hit in one or more screens of this group.
PNC inhibitor – blocks assembly of the perinucleolar compartment; hit rate 3.1% among 140,000; PC3M PTB-GFP, PNC prevalence imaging, 16 h; active compounds read low; AID 2417; activity change (PNC), negative = inhibition, % at 10 µM;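 active means readout at or below -70, meaning at least 70% loss of cells showing the perinucleolar compartment, a nuclear body marking cancer cells; inconclusive means readout between -30 and a set limit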
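Compounds are pinned in duplicate onto adhered PC3M cells stably expressing GFP-tagged PTB and incubated 16 h at 37 C. Cells are then fixed, nuclei stained with Hoechst, and PNC-positive cells counted.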
GLA spleen mod – alpha-galactosidase A (human) modulation; P06280; Potency, µM (doses to about 80 µM), most hits filed as inhibitors; hit rate 0.008% among 240,000; human spleen homogenate, 4MU-alpha-Gal fluorescence, 40 min
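qHTS titration in buffer at pH 5.0. Alpha-galactosidase activity in spleen homogenate was measured via 4-methylumbelliferone release from 1 mM fluorogenic substrate after 40 min at 37C and a pH 10 stop. AC50 came from Hill fits of control-normalized data.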
GLA inh pH 4.5 – blocks human alpha-galactosidase A at pH 4.5 | P06280 | purified enzyme, 4-MU-alpha-Gal fluorescence, pH 4.5 | 230,000 tested, under 10 active | activity change, negative = inhibition, % at 105 µM
HPGD block – inhibitors of human 15-hydroxyprostaglandin dehydrogenase (HPGD); purified HPGD, NADH fluorescence kinetic, PGE2 substrate; Potency, µM, hits mostly inhibitors; hit rate 4.3% among 150,000; active means well fitted inhibition curve with a large enough effect, not every such curve was filed as active; inconclusive means small, poorly fitted or top-dose-only effect, or another doubt; inactive means no such curve, though single readings can be large or run the other way
Target sequence (P15428 whole entry, looked up): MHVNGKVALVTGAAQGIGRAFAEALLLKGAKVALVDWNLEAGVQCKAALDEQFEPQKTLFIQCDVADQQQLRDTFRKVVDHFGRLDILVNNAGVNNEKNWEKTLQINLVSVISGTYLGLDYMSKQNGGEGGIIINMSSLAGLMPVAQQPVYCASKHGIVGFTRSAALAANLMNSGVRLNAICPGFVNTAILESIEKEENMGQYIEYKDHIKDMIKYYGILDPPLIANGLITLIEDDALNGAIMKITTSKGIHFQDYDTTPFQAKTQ
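20 nM HPGD preincubated 15 min at room temperature with compound in 50 mM Tris-HCl pH 8, 0.01% Tween 20. Started with 1 mM NAD+ and 30 uM prostaglandin E2; NADH fluorescence (360/450 nm) read 5 times over 30-s intervals, last minus first.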
12-hLO inh – inhibitors of human 12-lipoxygenase (ALOX12) | Potency, µM (doses to about 57.1 µM), usual class: inhibitors | purified 12-hLO, xylenol orange hydroperoxide absorbance | hit rate 0.12% among 150,000 | P18054 | AID 1452; further: nearly all actives have a fitted effect of over 55% in size
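Lipoxygenase turnover measured by absorbance at 573 and 405 nm after Fe-XO development. Human 12hLO 150 nM, arachidonate 40 uM, pH 7.0 Hepes buffer with detergent; 15 min compound preincubation, 30 min reaction.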
ALDH1A1 inh – inhibitors of human aldehyde dehydrogenase 1A1. P00352. Purified ALDH1A1, NADH fluorescence, propionaldehyde substrate. Potency, µM (titrated, usually from 75.3 µM), most hits filed as inhibitors. hit rate 7.3% among 220,000; active means well fitted inhibition curve with a large enough effect, not every such curve was filed as active; inconclusive means small, poorly fitted or top-dose-only effect, or another doubt; inactive means no such curve, though single readings can be large or run the other way
Hits are given with their value; . = inactive; ? = inconclusive; / = no result shown; [ ] = remark or other dose. Unless noted, the call rests on the fitted dose curve; in most records, active means well fitted curve in the direction sought with a large enough effect; inconclusive means small, poorly fitted or top-dose-only effect, or another doubt; inactive means no such curve, though single readings can be large; an effect the other way counts as inactive or inconclusive.

SMILES	PNC inhibitor	GLA spleen mod	GLA inh pH 4.5	HPGD block	12-hLO inh	ALDH1A1 inh
CCOC(=O)c1sc2nc(CC(=O)OC)nc(NCCN3CCOCC3)c2c1C	?	.	.	.	.	?
Cc1cc(C)n(C(C[N+](=O)[O-])c2ccc(Cl)cc2)n1 (stereo not drawn)	?	.	.	7.9µM	.	?
CC(=O)c1ccc(NC(=O)OCCN2CCN(Cc3ccccc3)CCC2=O)cc1	/	.	.	.	.[0.00818 µM]	.
CCC(C(=O)NNC(=O)c1cnccn1)c1ccccc1 (stereo not drawn)	.	.	.	.	.	.
CC(=O)N1[C@H](C)C=C[C@]1(Cc1ccccc1)C(=O)NCc1cc(F)cc(C(F)(F)F)c1	?	.	.	.	.	.
Cc1ccc(NC(=O)CCl)c(C)c1	/	.	.	/	/	0.28µM
CC(C)(c1ccccc1)c1ccc(OCCCN2CCNCC2)cc1	/	.	.	/	/	16µM
COC(=O)c1ccc(NC(=O)CCOc2ccccc2)cc1	/	.	.	/	/	.
COc1cc(S(=O)(=O)NCC2CCCO2)ccc1Br (stereo not drawn)	-112.1	.	.	.	.	.
COC(=O)c1c(NC(=O)c2nc3nc(C)cc(C(F)F)n3n2)sc2c1CCC2	.	.	.	.	.	12.6µM
CCCC(CCC(=O)Nc1ccn(-c2ccccc2)n1)C(=O)O (stereo not drawn)	/	.	.	/	/	.
O=S(=O)(NCc1cn2ccsc2n1)c1cccs1	.	.	.	.	.	.
C=CCOC(=O)c1ccc(-n2cnc(C)n2)nc1	/	.	.	/	/	.
O=C(O)C/C(=C\c1ccccc1)C(=O)O	/	/	/	.	.[11.4 µM]	.[13.5 µM]
COc1ccc(C(=O)N2c3ccc(F)cc3CCC2C)cc1OC (stereo not drawn)	.	.	.	.	.	.
O=C(CC1COc2ccccc2O1)NCc1ccccc1 (stereo not drawn)	.	.	.	.	.	.
O=C(NNS(=O)(=O)c1ccc2ccccc2c1)C1CCN(Cc2ccccc2)CC1	.	.	.	.	.	.
Cc1ccccc1-c1cc(Nc2ccc(F)cc2)ncn1	/	.	.	14µM	.	.
COc1ccc(COc2ccsc2C(=O)Nc2ccc(Cl)cc2)cc1	-86	.	.	.	.	.
CCOc1cc(C)c(Cl)cc1S(=O)(=O)N1CCCC1	.	.	.	.	.	.
NC(=O)N1CCN(C(=O)c2ccco2)CC1	?	.	.	.	.	20µM
Cc1cc(C)n2nc(SCC(=O)N(C)C)nc2n1	?	.	.	.	.	.
CCc1cc2c(NC(C(=O)O)C(C)C)ncnc2s1 (stereo not drawn)	.	.	.	.	.	16µM
CC(=O)Nc1cccc(NC(=O)c2ccc(C)c([N+](=O)[O-])c2)c1	/	.	.	/	/	.
CCOC(=O)C1CCN(c2nc3ccccc3nc2C(C#N)C(=O)NCCc2ccccc2)CC1 (stereo not drawn)	.	.	/	18µM	?	?
SMILES	PNC inhibitor	GLA spleen mod	GLA inh pH 4.5	HPGD block	12-hLO inh	ALDH1A1 inh
Cn1c(=O)c2c(nc(C(=N)SCC(=O)O)n2C)n(C)c1=O	/	/	/	.	.[11.4 µM]	.[13.5 µM]
C/C(=N\NC1=N[C@H]2CS(=O)(=O)C[C@H]2S1)c1ccccc1	/	.	.	/	/	/
COc1ccc(OC)c(NC(=O)CSc2ccc3ccccc3c2)c1	?	.	.	/	.	11µM
O=C(OCC(=O)N1CCc2ccccc2C1)c1ccc(N2CCOCC2)c([N+](=O)[O-])c1	.	.	.	/	.	20µM
O=C(O)CSc1c(-c2cccs2)[nH]c2ccccc12	?	.	.	.	.	.
COC(=O)c1ccccc1NC(=O)CSc1ncccn1	/	.	.	/	/	/
COc1ccc(C(=O)CC(=O)C(=O)NCCc2cccc(C)c2)cc1	.	.	.	.	.	2.24µM
CCCCCCCCCc1nc2sc3c(c2c(=O)n1NC(=O)c1ccc([N+](=O)[O-])cc1)CC(C)(C)OC3	?	.	.	.	.	7.08µM
Cc1cccc(C(=O)NNC(=O)c2ccccc2)c1	.	.	.	.	.	.
NNC(=O)Nc1cccc(C(F)(F)F)c1	/	.	.	/	/	?
Cc1ccc2c(c1)C(=O)CCCCC(=O)N2	/	.	.	/	/	/
